Compounds with a hit are over-represented: about 9.3% of the library has one in this group of screens.
SMN2 splice up: increases expression of the SMN2 splice variant; 210,000 tested, 2.8% active; HEK293 SMN2-luciferase splicing reporter, luminescence, 30-36 h; AID 1458; Potency, µM (highest dose often 46.1 µM), for the others: at the top dose activity change, positive = activation, most hits filed as activators; also: % of control where 0% means no effect; nearly all actives have a fitted effect of over 55% in size
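HEK293 cells carry an SMN2 […]–luciferase reporter in which exon 7 inclusion puts luciferase in frame. Cells were plated 10-12 h before compound addition, then incubated 30-36 h at 37C. ONE-Glo luminescence was read; sodium butyrate at 4.5 mM final served as control.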
FLuc modulator: inhibits or activates purified firefly luciferase, miR-21 counter-screen. P08659. purified FLuc, Km substrates, luminescence inhibition. Potency, µM (top dose mostly 57.5 µM), without a hit: at the highest dose activity change, negative = inhibition, actives largely listed as inhibitors. 360,000 tested, 6.9% active. AID 588342;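 also: plate controls were vehicle for no effect and reference inhibitor for full effect; nearly all actives have a fitted effect of over 55% in size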
Target sequence (P08659 whole entry, looked up): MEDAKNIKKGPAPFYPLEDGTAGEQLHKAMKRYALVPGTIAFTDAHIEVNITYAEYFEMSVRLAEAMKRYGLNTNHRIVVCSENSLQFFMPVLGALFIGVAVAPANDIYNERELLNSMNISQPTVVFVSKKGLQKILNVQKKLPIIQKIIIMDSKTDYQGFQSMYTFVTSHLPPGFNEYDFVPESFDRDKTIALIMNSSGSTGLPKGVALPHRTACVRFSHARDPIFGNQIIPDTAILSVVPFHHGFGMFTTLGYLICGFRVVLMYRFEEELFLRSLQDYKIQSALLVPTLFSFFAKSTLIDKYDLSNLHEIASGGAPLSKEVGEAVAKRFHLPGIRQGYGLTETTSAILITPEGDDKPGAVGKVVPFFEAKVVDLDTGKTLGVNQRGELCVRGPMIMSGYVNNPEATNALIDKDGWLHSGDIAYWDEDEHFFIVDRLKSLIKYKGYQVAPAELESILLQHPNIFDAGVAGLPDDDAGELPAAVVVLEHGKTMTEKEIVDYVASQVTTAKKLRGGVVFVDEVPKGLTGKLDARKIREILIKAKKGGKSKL
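Purified P. pyralis luciferase, 10 nM final, with Km-level 10 uM D-luciferin and 10 uM ATP in 50 mM Tris acetate pH 7.5, 10 mM Mg acetate, 0.01% Tween-20, 0.05% BSA; 6-point qHTS titration about 60 µM downward; luminescence read.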
ELG1 genotox: inducers of genotoxicity in HEK293T ELG1-luciferase cells | HEK293T ELG1-luciferase reporter, luminescence, 16 h | Potency, µM (doses to about 46 µM), without a hit: at the top dose activity change, positive = activation, most hits filed as activators | 330,000 tested, 1.3% active | AID 504466; also: % of control where 0% means no effect; nearly all actives have a fitted effect of over 60% in size
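Luminescence read-out: rising ELG1-luciferase signal, reflecting elevated ELG1 protein under genetic stress, flags genotoxic compounds. Cells were treated for 16 hr at 37 °C before ONE-Glo detection.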
Rab9 promoter act: activates the Rab9 promoter. Huh7 Rab9 promoter-luciferase reporter, luminescence, 24 h. 320,000 tested, 2.8% active. Potency, µM (highest dose often 9.22 µM), without a hit: at the highest dose activation, negative = inhibition, most hits filed as activators; also: % of control where 0% means no effect; nearly all actives have a fitted effect of over 60% in size
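Quantitative HTS format; Huh7 Rab9-luciferase reporter cells (1500/well) receive compound 2 h post-plating, incubate 24 h at 37 °C, then get luciferase reagent for 10 min before luminescence reading.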
NPC1 prom act: activates the NPC1 promoter | Huh7 NPC1 promoter luciferase reporter, 24 h | 320,000 tested, 2.4% active | Potency, µM (doses to about 9.22 µM), for the others: at the top dose activation, usual class: activators | AID 485313; also: % of control where 0% means no effect; nearly all actives have a fitted effect of over 60% in size
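Stably transfected Huh7 (NPC1 promoter→luciferase), 1500 cells/well in Opti-MEM + 10% FBS, 2 h settle, then compound 24 h at 37 °C. Luminescence after 10 min with Amplite reagent.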
ELG1 repair inh: inhibitors of ELG1-dependent DNA repair in HEK293T cells | HEK293T ELG1-luciferase reporter, luminescence, 16 h; DNA damage induced by 5-fluorouridine | Potency, µM (series often up to 46.1 µM), inactives show at the highest dose activity change, negative = inhibition, hits mostly inhibitors | 330,000 tested, 2.3% active; also: % is scaled to controls: 0 for no effect and ±100 for the full control effect; nearly all actives have a fitted effect of over 55% in size
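In this reporter screen, reduction of luminescence relative to DMSO vehicle indicated activity. Compounds and 5-fluorouridine were added together to 2,000 cells per well, incubated for 16 hr at 37 °C, then developed with ONE-Glo.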
* marks the source's active call; other numbers are inactive results. Calls follow the shape of the dose curve; as a rule, active = well fitted curve in the direction sought with a large enough effect; inconclusive = small, poorly fitted or top-dose-only effect, or another doubt; inactive = no such curve, though single readings can be large; an effect the other way counts as inactive or inconclusive. Potency is read from the fitted curve at half-maximal effect.

O=C(c1cnn(-c2nc3ccccc3s2)c1)c1ccccc1O was read as SMN2 splice up 51%, FLuc modulator 3µM*, ELG1 genotox inconclusive, Rab9 promoter act inconclusive, NPC1 prom act 3.5µM* and ELG1 repair inh inconclusive.
CC(=O)c1sc2nc(C)cc(C)c2c1N was read as SMN2 splice up inconclusive, FLuc modulator -15%, ELG1 genotox -2%, Rab9 promoter act 1%, NPC1 prom act 0% and ELG1 repair inh -4%.
C(=C\c1nc(-c2ccccc2)no1)/c1ccccc1 was read as SMN2 splice up 10µM*, FLuc modulator 1.3µM*, ELG1 genotox inconclusive, Rab9 promoter act 0.56µM*, NPC1 prom act 1.6µM* and ELG1 repair inh inconclusive.
For C/C(N)=C(/C#N)C(=O)CSc1nc2ccc(C)cc2[nH]1 the results were SMN2 splice up 10µM*, FLuc modulator 4.8µM*, ELG1 genotox inconclusive, Rab9 promoter act 1.1µM*, NPC1 prom act 1.4µM* and ELG1 repair inh inconclusive.
O=C(Nc1ccc(Br)cc1)c1ccccc1Br was read as FLuc modulator 11µM*, ELG1 genotox inconclusive, Rab9 promoter act 3.2µM*, NPC1 prom act 1.4µM* and ELG1 repair inh inconclusive.
`Cc1ccc(C2=NNC(C(O)C(O)C(O)CO)S2)cc1` (stereo unspecified) gave SMN2 splice up -16%, FLuc modulator 15µM*, ELG1 genotox inconclusive, Rab9 promoter act 24%, NPC1 prom act 18% and ELG1 repair inh inconclusive.
For S=c1[nH]ccn1Cc1ccccc1 the results were SMN2 splice up -2%, FLuc modulator -3%, ELG1 genotox 0%, Rab9 promoter act 6%, NPC1 prom act -5% and ELG1 repair inh -1%.
CCN(CC)c1ccc(C(=O)OCC(=O)Nc2ccc3[nH]c(=O)[nH]c3c2)cc1 was read as SMN2 splice up 2%, FLuc modulator 19µM*, ELG1 genotox 3%, Rab9 promoter act -4%, NPC1 prom act -1% and ELG1 repair inh -11%.
Screening O=C(N/N=C\c1ccccc1)c1sccc1-n1cccc1 returned SMN2 splice up -7%, FLuc modulator inconclusive, ELG1 genotox 0%, Rab9 promoter act 23%, NPC1 prom act 19% and ELG1 repair inh 26%.
For Fc1cccc(-c2nn[nH]n2)c1 the results were SMN2 splice up -12%, FLuc modulator 2%, ELG1 genotox 2%, Rab9 promoter act 1%, NPC1 prom act -1% and ELG1 repair inh -5%.
`Cc1cc(-c2ccc(C)c(S(=O)(=O)N3CCOc4ccc(Cl)cc43)c2)on1` gave FLuc modulator 5%.
`COC(=O)CSc1nnc(-c2sc3cc(OC)ccc3c2Cl)n1C` gave FLuc modulator inconclusive, ELG1 genotox 3%, Rab9 promoter act 0%, NPC1 prom act 1% and ELG1 repair inh -24%.
`Cc1ccc(NC(=O)Nc2ccccc2F)cc1S(=O)(=O)N1CCOCC1` gave FLuc modulator inconclusive, ELG1 genotox -2%, Rab9 promoter act -4%, NPC1 prom act 1% and ELG1 repair inh 21µM*.
c1ccc(-c2nc(-c3cccnc3)cs2)cc1 was read as FLuc modulator 12µM*, ELG1 genotox inconclusive, Rab9 promoter act inconclusive, NPC1 prom act inconclusive and ELG1 repair inh inconclusive.
CN(C(=O)c1cccc(C#N)c1)c1nnc(-c2ccccn2)s1 was read as SMN2 splice up inconclusive, FLuc modulator -1%, ELG1 genotox 21%, Rab9 promoter act 16%, NPC1 prom act 2% and ELG1 repair inh inconclusive.
COc1ccc(C(=O)Nc2nc3cc4c(cc3s2)OCO4)c(OC)c1 was read as FLuc modulator 0.43µM*, ELG1 genotox inconclusive, Rab9 promoter act 0.79µM*, NPC1 prom act 0.79µM* and ELG1 repair inh inconclusive.
Screening O=c1c2cn[nH]c2nc(SCc2cc(=O)n3cc(Br)ccc3n2)n1-c1ccc(Br)cc1 returned FLuc modulator 0%, ELG1 genotox -9%, Rab9 promoter act -6%, NPC1 prom act -6% and ELG1 repair inh inconclusive.
`COc1ccccc1NC(=O)Nc1ccc(Br)cn1` gave SMN2 splice up 5%, FLuc modulator 2%, ELG1 genotox 4%, Rab9 promoter act 17%, NPC1 prom act 8% and ELG1 repair inh 9%.
For Cc1ccccc1NC(=O)Nc1ccccc1C(N)=O the results were FLuc modulator -12%, ELG1 genotox 7%, Rab9 promoter act -2%, NPC1 prom act -1% and ELG1 repair inh 10%.
Screening COc1cc(OC)cc(C(=O)Nc2ccc(-c3nc4ccccc4o3)cc2)c1 returned SMN2 splice up -13%, FLuc modulator -10%, ELG1 genotox -5%, Rab9 promoter act -2%, NPC1 prom act -3% and ELG1 repair inh inconclusive.
For CC1(C)COC(c2coc3ccccc3c2=O)OC1 the results were SMN2 splice up inconclusive, FLuc modulator 17µM*, ELG1 genotox inconclusive, Rab9 promoter act 27%, NPC1 prom act 29% and ELG1 repair inh inconclusive.
`Oc1ccccc1-c1nc(NCC2CCCO2)c2ccccc2n1` (stereo unspecified) gave SMN2 splice up -39%, FLuc modulator 0%, ELG1 genotox -26%, Rab9 promoter act -5%, NPC1 prom act 2% and ELG1 repair inh 23µM*.
Cc1[nH]n(C(N)=S)c(=O)c1N=Nc1cc(-c2ccc(Br)cc2)[nH]n1 was read as SMN2 splice up inconclusive, FLuc modulator 1.7µM*, ELG1 genotox 8%, Rab9 promoter act inconclusive, NPC1 prom act 22% and ELG1 repair inh inconclusive.
`CC(=O)c1sc(NC(=O)c2ccco2)nc1-c1ccccc1` gave SMN2 splice up 28%, FLuc modulator 11µM*, ELG1 genotox 15µM*, Rab9 promoter act inconclusive, NPC1 prom act inconclusive and ELG1 repair inh inconclusive.
For Cc1ccc(-c2csc(NC(=O)C3CC(=O)N(Cc4ccco4)C3)n2)cc1 (stereo unspecified) the results were SMN2 splice up -15%, FLuc modulator 1%, ELG1 genotox -9%, Rab9 promoter act -1%, NPC1 prom act 1% and ELG1 repair inh -24%.
Cc1cc(NS(=O)(=O)c2ccc(NC(=O)c3cc(-c4ccccc4Cl)nc4ccccc34)cc2)no1 was read as SMN2 splice up 8%, FLuc modulator -1%, ELG1 genotox 3%, Rab9 promoter act 1%, NPC1 prom act 0% and ELG1 repair inh -3%.
